From the supplement of paper PMC9801561
± gives the standard deviation of the averaged measurements.

The molecules below were run on Escherichia coli Nissle 1917 (assay: area under OmniLog respiration curve over 48 h (OmniLog units x h); higher = more growth / nutrient utilisation; extreme values may be limits of the assay). Details: nutrient role: C-Source, carbohydrate; incubation: 48 h, 37 °C.
For `OC[C@H]1O[C@H](OC[C@H]2O[C@H](OC[C@H]3O[C@H](O[C@]4(CO)O[C@H](CO)[C@@H](O)[C@@H]4O)[C@H](O)[C@@H](O)[C@@H]3O)[C@H](O)[C@@H](O)[C@H]2O)[C@H](O)[C@@H](O)[C@H]1O` [Stachyose], the “area under OmniLog respiration curve” value was 433 ± 380. In the case of `OC[C@H]1O[C@H](O[C@H]2[C@H](O)[C@@H](O)[C@H](O)O[C@@H]2CO)[C@H](O)[C@@H](O)[C@@H]1O` [Maltose], the “area under OmniLog respiration curve” value is reported as 7970 ± 810. In the case of `O[C@@H]1[C@@H](O)[C@@H](O)CO[C@H]1O` [L-Arabinose], the “area under OmniLog respiration curve” value is reported as 8240 ± 430. With `OC[C@@H](O)[C@H](O)[C@@H](O)CO` [Xylitol] the “area under OmniLog respiration curve” value was 4.72. With `Nc1ncnc2c1ncn2[C@H]1C[C@H](O)[C@@H](CO)O1` [2`-Deoxyadenosine] the “area under OmniLog respiration curve” value was 8940 ± 560. `OC[C@H]1O[C@@H](O[C@H]2[C@H](O)[C@@H](O)[C@@H](O)O[C@@H]2CO)[C@H](O)[C@@H](O)[C@H]1O` [a-D-Lactose] was tested, and the “area under OmniLog respiration curve” value was 7580 ± 630. With `OC[C@@H](O)C(O)[C@H](O)CO` [D-Arabitol] the “area under OmniLog respiration curve” value was 4.72. `OC[C@H]1OC(O)[C@@H](O)[C@@H](O)[C@@H]1O` (stereo partly drawn) [D-Mannose] was tested, and the “area under OmniLog respiration curve” value was 8430 ± 440. `OC[C@H]1OC(O)[C@H](O)[C@@H](O)[C@@H]1O` (stereo partly drawn) [a-D-Glucose] was tested, and the “area under OmniLog respiration curve” value was 7320 ± 620. In the case of `OC[C@@H](O)[C@H](O)[C@H](O)[C@@H](O)CO` [Dulcitol], the “area under OmniLog respiration curve” value is reported as 3230 ± 100. With `OCC1(O)OC[C@H](O)[C@@H](O)[C@@H]1O` (stereo partly drawn) [L-Sorbose] the “area under OmniLog respiration curve” value was 6370 ± 540.
